Test results from PubChem BioAssay AID2314 (National Center for Advancing Translational Sciences (NCATS), 2010).
Out of some 300,000 compounds screened, about 37,000 (12%) were called active. The full list was thinned out, with actives kept by preference. Values without a mark were called inactive. Cut-off read from the data, not from the text of the source: active = max response mostly above about 13% (no sharp cut-off); inactive = mostly below about 14%.

Assay: Cycloheximide Counterscreen for Small Molecule Inhibitors of Shiga Toxin; note: read at 38.3 µM for the half of the compounds with a filed dose; 0% is about no effect
Settings: cell reporter, cycloheximide protein synthesis inhibition counterscreen; hits give high values

Row | SMILES | max response
1 | CN(Cc1ccccc1Cl)C(=O)C1CCC(=O)N(CCc2cccc(F)c2)C1 (stereo not given) | 10%
2 | Cc1ccc(NC(=O)CSc2nn3c(=O)c(C)nnc3s2)cc1Cl | 8.05%
3 | O=c1c2ccccc2nnn1CSc1nc2sc3c(c2c(=O)n1CC1CCCO1)CCC3 (stereo not given) | -2.17%
4 | CC(=O)NC1C(Oc2ccc(C)cc2)OC2COC(c3ccco3)OC2C1O (stereo not given) | -5.51%
5 | CN1CCN(CC(=O)Nc2sc3c(c2C#N)CCC(C(C)(C)C)C3)CC1 (stereo not given) | -3.82%
6 | C=CCn1c(CNC(=O)c2ccco2)nnc1SCC(=O)c1ccc(OC)cc1 | 0.446%
7 | Cc1ccc2sc(N(CCN(C)C)C(=O)/C=C/c3cccs3)nc2c1C | -8.25%
8 | Cc1ccc(C(=O)NCC(=O)NCc2cc(=O)n(C)c(=O)n2C)cc1 | -0.788%
9 | CN(C)c1ccc(/C=C/C(=O)c2ccc(O)cc2)cc1[N+](=O)[O-] | 61.3% (active)
10 | CCOc1ccc(S(=O)(=O)N2CCC(C(=O)NCc3ccccn3)CC2)cc1Cl | -1.51%
11 | O=C(CSc1ccccn1)Nc1nc2c(ccc3ccccc32)s1 | 15%
12 | COCc1nnc(NC(=O)c2ccc3c(c2)OCO3)s1 | 45.3% (active)
13 | COc1ccc(C(C(=O)NC2CCCCC2)N(C(=O)Cc2c[nH]c3ccccc23)c2ccccc2)cc1OC (stereo not given) | -2.16%
14 | O=C(/C=C/c1ccco1)NC(=S)Nc1ccccc1Br | 21% (active)
15 | COc1ccc(C(CNC(=O)c2cc3c(s2)CCCC3)N2CCOCC2)cc1 (stereo not given) | 5.2%
16 | O=C(/C=C/c1ccc(Cl)c([N+](=O)[O-])c1)c1cccnc1 | 9.23%
17 | COc1cccc(/C=C/C(=O)Nc2ccc3c(c2)OCCO3)c1 | 51.1% (active)
18 | O=C(C1CCN(c2nnc(-n3cccc3)s2)CC1)N1CCc2ccccc2C1 | -2.9%
19 | CC(CC(=O)Nc1ccc(F)cc1F)S(=O)(=O)c1ccc2c(c1)NC(=O)CO2 (stereo not given) | 2.18%
20 | O=C(NCCN1CCOCC1)c1ccc2c(c1)ncn2C1CCCC1 | 1.03%
21 | CCN1CCC2(CCN(Cc3cn[nH]c3-c3ccc(OC)c(F)c3)C2)C1 (stereo not given) | -2.52%
22 | CCOc1cc(/C=C(\C#N)c2nc(-c3cccs3)c(NC(C)=O)s2)ccc1O | 1.82%
23 | CCOc1ccc(OCC)c(NC(=O)CSc2nnc(Cn3cnc4ccccc43)n2C)c1 | -0.798%
24 | O=C(N/C(=C\c1ccc(O)cc1)C(=O)N1CCCCC1)c1ccccc1 | -0.421%

Row | SMILES | max response
25 | COc1ccc(/C=C/c2nnc(NC(=O)C(C)C)s2)cc1 | 13.9% (active)
26 | COc1ccc(-c2nc(CS(=O)CC(=O)NCc3ccccn3)c(C)o2)cc1 (stereo not given) | 7.49%
27 | CCCC(=O)N1c2ccccc2NC2=C(C(=O)CCC2)C1c1ccc(F)cc1 (stereo not given) | -1.45%
28 | COc1ccccc1N1CCN(C(=O)c2c(-c3c(Cl)cccc3Cl)noc2C)CC1 | -1.33%
29 | CCN(CC)CC(=O)Nc1sc2c(c1C(=O)c1ccccc1C)CCC2 | -2.82%
30 | Cc1noc(C)c1COC(=O)c1cc2ccccc2cc1O | -1.04%
31 | Cc1ccccc1C(=O)NC(=S)Nc1ccc(N2CCN(C(=O)c3ccccc3)CC2)cc1 | -3.14%
32 | COc1ccccc1CNS(=O)(=O)CC12CCC(CC1=O)C2(C)C (stereo not given) | -1.52%
33 | O=C(Nc1ccccc1)N1CCN(Cc2ccccc2)CC1 | 21% (active)
34 | COc1ccc(CCC(C)N2CCc3ccccc3C2)cc1 (stereo not given) | 1.02%
35 | O=C(CCl)Nc1cccc(CP(=O)(c2ccccc2)c2ccccc2)c1 | -1.7%
36 | O=C1NC(c2cccc(Cl)c2)Nc2ccccc21 (stereo not given) | 16% (active)
37 | COc1ccc(N2C(=O)c3ccccc3NC2c2ccc(OC)c(CN3CCOCC3)c2)cc1 (stereo not given) | 28.2% (active)
38 | O=C(NCCNc1ccc([N+](=O)[O-])cc1)c1cccc2c(Br)cccc12 | -5.64%
39 | Cc1ccccc1-n1c(C)cc(/C=N/NC(=O)c2ccc(CN3CCOCC3)cc2)c1C | 1.39%
40 | COc1ccc(OC)c(-c2csc(-c3cccs3)n2)c1 | 30.2%
41 | CCc1ccccc1NC1c2ccccc2C(=O)N1c1cccnc1 (stereo not given) | 1.65%
42 | CCn1nc(C)c(CN2CCN(Cc3ccc(OC)c(C)c3C)C(CCO)C2)c1C (stereo not given) | -1.08%
43 | CCc1nc2ccc(C(=O)N3CCN(c4cccc(Cl)c4)CC3)cc2nc1CC | -0.581%
44 | CCC(=O)N1CCN(c2ccccc2NC(=O)COc2cccc(C)c2C)CC1 | -0.942%
45 | Oc1ccc(Cl)cc1/C=N/c1nc2ccccc2[nH]1 | 23.3%
46 | Cc1cc(C(F)(F)F)n2ncc(-c3ccccc3)c2n1 | 6.21%
47 | Cc1cccc(C(=O)NNC(=O)CSc2nnc(C(C)C)n2C)c1 | -5.35%
48 | CC(C)C(=O)Nc1cccc(NC(=O)c2ccc([N+](=O)[O-])cc2Cl)c1 | 27.7% (active)

Row | SMILES | max response
49 | COc1cc(CN2CCCC(C(=O)c3ccc(SC)cc3)C2)cc(Cl)c1O (stereo not given) | 4.43%
50 | COc1ccccc1C1=Nc2cccc3cccc(c23)N1 | -1.72%
51 | O=C1CSC(c2cccc(F)c2)N1c1ccc(O)cc1 (stereo not given) | -1.44%
52 | Cn1c(=NC(=O)CSCC(=O)N2CCOCC2)sc2ccccc21 | 11%
53 | O=C(c1cc(Cl)cc(Cl)c1)N1CCC(=O)N(C(COCc2ccccc2)Cc2ccccc2)CC1 (stereo not given) | -1.19%
54 | C/C(=N\NC(=O)c1ccccc1F)c1ccccn1 | 31.8% (active)
55 | CCCC1CCC(=NNC(=S)NCCc2ccccc2)CC1 (stereo not given) | 13.6%
56 | Cc1cc(C)c2nc(NC(=O)c3ccc4c(c3)OCO4)sc2c1 | -3.86%
57 | CN1C(CC(=O)Nc2ccc(Br)cc2)c2ccccc2CC1(C)C (stereo not given) | 7.55%
58 | COC(=O)c1cc(NC(=O)c2nn(C)c(=O)c3ccccc23)cc(C(=O)OC)c1 | -2.61%
59 | COc1ccc(OC)c(NC(=O)c2sc3nc(C)cc(C)c3c2N)c1 | 1.77%
60 | CCCN1CCn2c3c(c4cc(Br)ccc42)CCCC31 (stereo not given) | 25.3% (active)
61 | CC1CC(C)CN(c2ccc(S(=O)(=O)N3CCOCC3)cc2)C1 (stereo not given) | 7.13%
62 | COc1ccc(C(=O)NC(=S)N2CCCCC2c2cccnc2)cc1OC (stereo not given) | 1.6%
63 | CN(Cc1ccc(F)cc1)C(=O)COc1ccc2ccccc2c1 | 20.1%
64 | CC(C)n1c(=S)[nH]c2cc(C(F)(F)F)ccc21 | 12.9%
65 | Cc1ccc(/C=C/C(=O)Nc2ccc([N+](=O)[O-])c(NC(=O)/C=C/c3ccc(C)o3)c2)o1 | -2.46%
66 | Cc1cc2oc(=O)cc(CN3CCN(Cc4ccccc4)CC3)c2cc1C | 1.14%
67 | Cc1cc(C(=O)OCC(=O)N2c3ccccc3NC(=O)C2(C)C)c(C)n1-c1ccccc1 | -2.79%
68 | Clc1cccc(Cl)c1OCCOCCNCc1ccccc1 | 1.5%
69 | O=C(c1cc(COc2cccc(C(F)(F)F)c2)on1)N1CCSCC1 | -0.615%
70 | COc1ccccc1NC(=O)/C=C/C(N)=O | 9.83%
71 | Cc1ccc(NC(=O)OCCNC(=O)c2ccncc2)cc1 | 19.8% (active)
72 | COc1ccc(CNC(=O)c2cc(C(=O)C3CC3)c[nH]2)cc1 | -0.249%

Row | SMILES | max response
73 | O=C(CSc1ncn[nH]1)Nc1nsc(-c2ccccc2)n1 | 15.2%
74 | N#C/C(=C\c1cccnc1)C(=O)Nc1ccc(SC(F)F)cc1 | -2.71%
75 | CC(=O)c1sc(N/N=C\c2ccc(C)cc2)nc1C | 48.9% (active)
76 | O=C(CCCO)N/N=C/c1cc(Br)ccc1O | -2.8%
77 | Oc1ccc(-c2cccc(-c3ccc(O)cc3)c2)cc1 | 29.3% (active)
78 | O=C(N/N=C/c1c(O)n(C2CC2)c(=S)[nH]c1=O)c1ccccc1Cl | 19.5% (active)
79 | CCOC(=O)CSc1nc2ccc(C)cc2n2cnnc12 | 7.14%
80 | COc1ccc2oc(C(=O)NCC(Cc3ccccc3)N(C)C)c(C)c2c1 (stereo not given) | 12% (active)
81 | COc1cc(C(=O)OC(C)C(=O)NCC2CCCCC2)cc(NC(=O)c2ccco2)c1OC (stereo not given) | -2.06%
82 | CCN(Cc1ccccc1)C(=O)CCS(=O)(=O)c1ccc2c(c1)oc(=O)n2C | 0.913%
83 | CSCCC(=O)N1CCCC(CNC(=O)c2ccccc2Cl)C1 (stereo not given) | -3.24%
84 | Cc1nc(NC(=O)C2CCCCC2)sc1C | 40.1% (active)
85 | CCCOc1cccc(C(=O)NCCCNC(=O)c2cccnc2)c1 | -1.77%
86 | CC1=C(C(=O)NC2CC(C)(C)Cc3c2cnn3-c2ccc(C)cc2)OCCO1 (stereo not given) | 10.7%
87 | C=CCOc1ccccc1NC(=O)CN1C(=O)CNC1=O | 0.268%
88 | CCCOc1ccc(CNC(=O)C2CCN(c3nn4c(=O)cc(C)nc4s3)CC2)cc1 | -3.96%
89 | COc1ccc(Nc2nc(=O)[nH]nc2C)cc1 | -2.63%
90 | COc1ccc(CCNC(=O)c2ccccc2OCc2ccccc2)cc1 | -1.84%
91 | COc1cccc(C(=O)NNC(=O)/C=C/c2ccccc2)c1 | 0.531%
92 | Cc1no[n+]([O-])c1COc1ccccc1/C=C1\NC(=S)NC1=O | 5.18%
93 | O=C(CSc1nnc(-c2ccccc2)o1)N1CCOCC1 | -2.26%
94 | COCCn1c(-c2ccc(OC)c(OC)c2)nc2ccccc21 | 18.4% (active)
95 | Cc1ccc(/C(N)=N/OC(=O)COc2ccc(Cl)c(C)c2)cc1 | -3.46%
